In PubChem BioAssay:
Activity calls are given as the source filed them.

Columns and labels:
[1] = tested on: Wnt5a (protein binding on small-molecule microarray); assay: Wnt5a binders on small-molecule microarray, primary screen, biophysical, 635/667 nm fluorescence (AID 1142); details: 635 nm fluorescence, higher = more signal;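 note: fluorescence read at 667 nm with signal to noise per printed feature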
[2] = cell viability in Huh7 cells, primary screen, cytotoxicity control for HCV replication inhibitor project, CellTiter-Glo luminescence, basal, 48 h (AID 1143); details: Huh7 HCV replicon, higher = more signal, called active from +8 up or from −8 down;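 note: Huh7 hepatoma cells carrying a hepatitis C replication reporter with no stimulus; test concentration not given here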
[3] = CREB reporter modulators without forskolin, primary screen, cell-based, PC12, CRE-LacZ reporter, unstimulated (AID 1145); details: no forskolin, luminescence, 4.5 h, higher = more signal, called active from +8 up or from −8 down
[4] = CREB reporter modulators under forskolin, primary screen, cell-based, PC12, CRE-LacZ reporter, forskolin-stimulated (AID 1146); details: luminescence, 4.5 h, higher = more signal, called active from +8 up or from −8 down;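 note: PC12 cells with 6xCRE LacZ reporter stimulated by forskolin 10 µM; beta-galactosidase reporter signal reflecting CREB driven transcription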
[5] = target: Streptavidin (Streptomyces avidinii) (UniProt P22629); assay: streptavidin binders on small-molecule microarray, primary screen, artefact control for SMM compound annotation, biophysical, 635/667 nm fluorescence (AID 1147); details: streptavidin binding, higher = more signal;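 note: signal reflects streptavidin binding to arrayed compounds as a control protein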
[6] = small-molecule binders of probe aInhba, primary screen, biochemical, small-molecule microarray, 635/667 nm fluorescence (AID 1148); details: higher = more signal;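 note: score merges 667nm spot fluorescence with signal-to-noise for antibody binding to printed compounds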
[7] = target: Torsin-1A (Homo sapiens) (UniProt O14656); assay: torsin A binders from cell lysate, primary screen, small-molecule microarray, wild-type, 635/667 nm (AID 1149); details: COS7 hTOR1A-WT lysate, 635 nm fluorescence, higher = more signal
[8] = target: Torsin-1A (Homo sapiens) (UniProt O14656); assay: small-molecule binders of mutant TOR1A in lysate, primary screen, cell lysate, small-molecule microarray, COS7 lysate, 635/667 nm fluorescence (AID 1150); details: COS7 hTOR1A mutant lysate, 635 nm fluorescence, higher = more signal;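 note: score pools 667 nm emission and signal to noise measuring lysate protein binding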
[9] = tested on: Sonic hedgehog protein (Shh); assay: small-molecule binders of Shh protein, primary screen, biochemical, small-molecule microarray, 635/667 nm fluorescence (AID 1151); details: small-molecule microarray binding, 635 nm fluorescence; higher = more signal;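 note: Shh protein binding to compounds spotted on small-molecule microarray slides; score combines spot fluorescence intensity with signal-to-noise across triplicate slides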
[10] = E. coli DRC41 culture turbidity changes, primary screen, E. coli filamentation inducer project, strain DRC41, OD650, 48 h (AID 1152);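 note: E. coli MC1000 strain DRC41 lacking acrAB efflux pump and sulA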; details: E. coli DRC41 (acrAB sulA), higher = more signal, called active from +8 up or from −8 down
[11] = small-molecule binders of probe aLefty1, primary screen, biochemical, small-molecule microarray, 635/667 nm fluorescence (AID 1153); details: higher = more signal;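 note: score merges spot fluorescence with signal-to-noise ratio from the scanned slide images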
[12] = PSAC antagonists in infected red cells, primary screen, cell-based, P. falciparum Indochina, OD700, 1 h (AID 1154); details: P. falciparum Indochina infected RBC osmotic lysis, higher = more signal, called active from +8 up or from −8 down
[13] = PSAC antagonists in infected red cells, primary screen, cell-based, P. falciparum Indochina, OD700, 2 h (AID 1155);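 note: lysis reports solute entry through the parasite surface anion channel PSAC; channel blockers reduce lysis of infected cells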; details: P. falciparum Indochina infected erythrocytes, osmotic lysis OD700; higher = more signal, called active from +8 up or from −8 down
[14] = osmotic lysis modulators in infected erythrocytes, primary screen, PSAC antagonist project, cell-based, P. falciparum Indochina, OD700, 3 h (AID 1156); details: higher = more signal, called active from +8 up or from −8 down
[15] = PSAC antagonists in infected red cells, primary screen, cell-based, P. falciparum Indochina, OD700, 18 h (AID 1157); details: P. falciparum Indochina infected erythrocytes, osmotic lysis OD700, 18 h; higher = more signal, called active from +8 up or from −8 down
[16] = modulators of S6 phosphorylation in cells, primary screen, cell-based, A549, cytoblot, luminescence, serum-stimulated (AID 1158); details: A549 phospho-S6 cytoblot, 5 h, higher = more signal;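 note: serum-stimulated A549 lung adenocarcinoma cells; signal is phosphorylated S6 detected by cytoblot immunostaining with HRP secondary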
[17] = target: NADPH oxidase 2 (Homo sapiens) (UniProt P04839); assay: NOX2-dependent H2O2 signal modulators, primary screen, NOX inhibitor project, cell-based, HEK293-NOX2, PMA-stimulated, Amplex Red fluorescence (AID 1159); details: 45 min, higher = more signal, called active from +8 up or from −8 down; note: test concentration not given here
[18] = target: NADPH oxidase 4 (Homo sapiens) (UniProt Q9NPH5); assay: NOX4-dependent H2O2 signal modulators, primary screen, NOX inhibitor project, cell-based, HEK293-NOX4, tetracycline-induced, Amplex Red fluorescence (AID 1160); details: 45 min, higher = more signal, called active from +8 up or from −8 down
[19] = target: NADPH oxidase 5 (Homo sapiens) (UniProt Q96PH1); assay: NOX5-dependent H2O2 signal modulators, primary screen, NOX inhibitor project, cell-based, HEK293-NOX5, Amplex Red fluorescence (AID 1161); details: HEK293-NOX5, ionomycin, 45 min, higher = more signal
Chain of NADPH oxidase 5 (Homo sapiens) (Q96PH1 whole entry, looked up): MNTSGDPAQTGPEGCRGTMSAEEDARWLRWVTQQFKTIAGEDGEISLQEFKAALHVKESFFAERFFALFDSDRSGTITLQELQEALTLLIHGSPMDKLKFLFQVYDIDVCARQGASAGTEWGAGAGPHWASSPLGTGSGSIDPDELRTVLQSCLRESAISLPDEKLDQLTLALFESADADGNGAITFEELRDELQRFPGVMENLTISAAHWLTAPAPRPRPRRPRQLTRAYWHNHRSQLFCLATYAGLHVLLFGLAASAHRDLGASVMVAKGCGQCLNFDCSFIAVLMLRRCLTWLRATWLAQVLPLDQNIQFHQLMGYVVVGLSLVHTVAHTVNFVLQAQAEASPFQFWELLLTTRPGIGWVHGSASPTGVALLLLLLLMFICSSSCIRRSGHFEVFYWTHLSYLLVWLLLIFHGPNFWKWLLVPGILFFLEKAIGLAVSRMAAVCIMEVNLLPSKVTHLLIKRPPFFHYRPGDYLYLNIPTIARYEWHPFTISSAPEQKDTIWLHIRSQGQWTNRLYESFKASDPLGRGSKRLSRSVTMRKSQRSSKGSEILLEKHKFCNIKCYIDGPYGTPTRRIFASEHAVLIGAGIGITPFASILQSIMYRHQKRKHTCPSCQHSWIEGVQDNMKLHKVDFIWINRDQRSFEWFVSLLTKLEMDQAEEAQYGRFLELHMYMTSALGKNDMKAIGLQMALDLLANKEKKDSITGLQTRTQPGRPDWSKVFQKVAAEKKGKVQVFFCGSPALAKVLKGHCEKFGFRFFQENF

Chain of Torsin-1A (Homo sapiens) (O14656 whole entry, looked up): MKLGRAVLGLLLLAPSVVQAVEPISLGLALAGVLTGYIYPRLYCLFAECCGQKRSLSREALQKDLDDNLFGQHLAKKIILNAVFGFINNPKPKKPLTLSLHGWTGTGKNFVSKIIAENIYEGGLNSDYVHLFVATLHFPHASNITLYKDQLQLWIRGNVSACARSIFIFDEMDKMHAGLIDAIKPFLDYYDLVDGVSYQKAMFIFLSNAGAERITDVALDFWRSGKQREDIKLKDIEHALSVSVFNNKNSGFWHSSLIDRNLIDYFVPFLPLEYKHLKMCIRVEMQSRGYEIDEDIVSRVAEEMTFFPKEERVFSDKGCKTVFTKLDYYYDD
Chain of Streptavidin (Streptomyces avidinii) (P22629 whole entry, looked up): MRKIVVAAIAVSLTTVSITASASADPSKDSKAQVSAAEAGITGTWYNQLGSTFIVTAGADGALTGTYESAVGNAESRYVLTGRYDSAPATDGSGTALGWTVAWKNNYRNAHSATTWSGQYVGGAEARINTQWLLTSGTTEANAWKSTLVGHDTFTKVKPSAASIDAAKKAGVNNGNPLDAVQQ
Chain of NADPH oxidase 2 (Homo sapiens) (P04839 whole entry, looked up): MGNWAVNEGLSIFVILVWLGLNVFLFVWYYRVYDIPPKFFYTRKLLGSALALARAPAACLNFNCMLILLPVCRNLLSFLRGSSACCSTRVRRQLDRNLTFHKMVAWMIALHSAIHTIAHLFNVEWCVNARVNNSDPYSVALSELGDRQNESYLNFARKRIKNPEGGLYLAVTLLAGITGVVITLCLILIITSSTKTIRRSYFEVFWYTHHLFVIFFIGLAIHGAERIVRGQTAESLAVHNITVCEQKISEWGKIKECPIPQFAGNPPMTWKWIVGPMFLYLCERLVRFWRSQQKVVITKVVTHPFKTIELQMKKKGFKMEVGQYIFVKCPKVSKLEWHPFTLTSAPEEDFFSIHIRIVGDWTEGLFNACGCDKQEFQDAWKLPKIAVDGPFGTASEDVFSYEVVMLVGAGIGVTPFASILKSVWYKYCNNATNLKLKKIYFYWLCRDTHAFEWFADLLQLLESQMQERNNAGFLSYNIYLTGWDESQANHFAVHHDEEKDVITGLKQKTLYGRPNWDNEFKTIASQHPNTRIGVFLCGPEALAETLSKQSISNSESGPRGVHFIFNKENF
Chain of NADPH oxidase 4 (Homo sapiens) (Q9NPH5 whole entry, looked up): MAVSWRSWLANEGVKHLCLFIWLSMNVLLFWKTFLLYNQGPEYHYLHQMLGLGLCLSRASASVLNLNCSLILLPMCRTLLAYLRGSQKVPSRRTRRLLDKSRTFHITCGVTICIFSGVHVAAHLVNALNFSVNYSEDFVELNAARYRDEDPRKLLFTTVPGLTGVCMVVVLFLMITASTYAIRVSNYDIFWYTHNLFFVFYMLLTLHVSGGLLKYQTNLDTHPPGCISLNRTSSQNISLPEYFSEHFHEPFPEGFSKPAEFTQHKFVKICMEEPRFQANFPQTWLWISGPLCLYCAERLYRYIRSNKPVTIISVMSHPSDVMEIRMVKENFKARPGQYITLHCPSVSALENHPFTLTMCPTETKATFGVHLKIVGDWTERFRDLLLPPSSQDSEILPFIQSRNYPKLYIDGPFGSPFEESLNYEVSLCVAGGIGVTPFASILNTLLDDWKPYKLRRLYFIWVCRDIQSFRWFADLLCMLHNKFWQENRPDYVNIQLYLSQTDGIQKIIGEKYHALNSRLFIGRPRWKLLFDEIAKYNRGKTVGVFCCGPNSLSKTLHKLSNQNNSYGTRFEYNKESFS

With C=C(/C(=C/C[C@@H](OC(=O)c1ccncc1)c1ccc(CO)o1)c1cnc2ccccc2c1)C(C)C the composite z-score [1] was 0.117, the z-score [2] was -1.35 (inactive) and the z-score [3] was 2.21 (inactive). For the same compound, the z-score [4] was -0.42 (inactive), the composite z-score [5] was 1.72 and the composite z-score [6] was 0.0464. The composite z-score [7] was 0.165, the composite z-score [8] was 0.475 and the composite z-score [9] was 1.15. For the same compound, the z-score [10] was 0.767 (inactive), the composite z-score [11] was 0.0248 and the z-score [12] was 4.66 (inactive). For the same compound, the z-score [13] was 0.231 (inactive), the z-score [14] was 0.633 (inactive) and the z-score [15] was -0.0835 (inactive). For the same compound, the z-score [16] was -0.191, the z-score [17] was 0.588 (inactive) and the z-score [18] was -0.649 (inactive). It also gave a z-score [19] of -1.08.

For CN(C)C(=O)[C@@]1(Cc2ccccc2N=[N+]=[N-])N=C(c2ccc(OCCCO)cc2)O[C@H]1c1ccccc1CN=[N+]=[N-], the composite z-score [1] was 0.549, the z-score [2] was -3.09 (inactive) and the z-score [3] was 1.65 (inactive). For the same compound, the z-score [4] was -1.39 (inactive), the composite z-score [5] was 1.41 and the composite z-score [6] was 0.372. For the same compound, the composite z-score [7] was 0.477, the composite z-score [8] was 1.24 and the composite z-score [9] was 0.397. The z-score [10] was 1.04 (inactive), the composite z-score [11] was 0.635 and the z-score [12] was 17.8 (active). For the same compound, the z-score [13] was 2.5 (inactive), the z-score [14] was 2.73 (inactive) and the z-score [15] was -0.682 (inactive). For the same compound, the z-score [16] was 1.01, the z-score [17] was -1.52 (inactive) and the z-score [18] was 1.06 (inactive). The z-score [19] was 0.474.

With C[C@@H]1CC[C@H]2C(=O)N3CCC[C@H]3C(=O)N2[C@H]1c1ccc(Br)cc1 the composite z-score [1] was 0.12, the z-score [2] was -0.184 (inactive) and the z-score [3] was 1.1 (inactive). The z-score [4] was -0.0739 (inactive), the composite z-score [5] was 1.98 and the composite z-score [6] was -0.0986. For the same compound, the composite z-score [7] was 0.529, the composite z-score [8] was 0.492 and the composite z-score [9] was -0.0312. For the same compound, the z-score [10] was 1.29 (inactive), the composite z-score [11] was -0.218 and the z-score [12] was 0.338 (inactive). The z-score [13] was -0.0391 (inactive), the z-score [14] was 0.363 (inactive) and the z-score [15] was 0.444 (inactive). For the same compound, the z-score [16] was 0.349, the z-score [17] was 0.607 (inactive) and the z-score [18] was 0.296 (inactive). It also gave a z-score [19] of 0.764.

For CN1C2C=C(c3ccc(CO)cc3)C(C3C(=O)N(C(N)=O)C(=O)C32)C1c1cccs1 (stereo unspecified), the composite z-score [1] was -0.25, the z-score [2] was -0.975 (inactive) and the z-score [3] was 2.09 (inactive). For the same compound, the z-score [4] was -1.5 (inactive), the composite z-score [5] was -0.487 and the composite z-score [6] was -0.0791. It also gave a composite z-score [7] of 0.0899, a composite z-score [8] of 0.782 and a composite z-score [9] of 1.4. The z-score [10] was 1.37 (inactive), the composite z-score [11] was -0.0893 and the z-score [12] was 2.26 (inactive). For the same compound, the z-score [13] was -1.44 (inactive), the z-score [14] was -0.71 (inactive) and the z-score [15] was -1.37 (inactive). The z-score [16] was -0.402, the z-score [17] was 1.57 (inactive) and the z-score [18] was -0.124 (inactive). For the same compound, the z-score [19] was -0.0981.

In the case of COc1ccc([Si](C)(C)[C@H]2[C@H](CCO)O[C@@]3(C(=O)N(Cc4ccc(N5CCCCC5=O)cc4)c4ccccc43)[C@@H]2C)cc1, the composite z-score [1] is reported as -0.0939, the z-score [2] is reported as -3.56 (inactive) and the z-score [3] is reported as 1.98 (inactive). For the same compound, the z-score [4] was -2.57 (inactive), the composite z-score [5] was -0.0077 and the composite z-score [6] was -0.128. It also gave a composite z-score [7] of 0.446, a composite z-score [8] of 0.62 and a composite z-score [9] of 1.58. The z-score [10] was 0.178 (inactive), the composite z-score [11] was 0.0361 and the z-score [12] was 29.4 (active). The z-score [13] was 25.6 (active), the z-score [14] was -0.512 (inactive) and the z-score [15] was 2.98 (inactive). For the same compound, the z-score [16] was 1.26, the z-score [17] was 1.11 (inactive) and the z-score [18] was 0.347 (inactive). It also gave a z-score [19] of 1.5.

With C=CC[C@]1(C(=O)O)N=C(c2ccc(OCCCO)cc2)O[C@H]1c1ccccc1 the composite z-score [1] was -0.0903, the z-score [2] was -0.551 (inactive) and the z-score [3] was 1.38 (inactive). For the same compound, the z-score [4] was -1.04 (inactive), the composite z-score [5] was 0.0596 and the composite z-score [6] was -0.0471. For the same compound, the composite z-score [7] was -0.753, the composite z-score [8] was -0.0649 and the composite z-score [9] was -0.712. For the same compound, the z-score [10] was 1.14 (inactive), the composite z-score [11] was -0.0984 and the z-score [12] was 11.7 (active). The z-score [13] was 0.66 (inactive), the z-score [14] was 0.211 (inactive) and the z-score [15] was 0.198 (inactive). The z-score [16] was 0.663, the z-score [17] was -0.343 (inactive) and the z-score [18] was 0.388 (inactive). It also gave a z-score [19] of 1.22.

With COCCOC(=O)N1C(=O)[C@@]2(c3cc(C#CCNC(N)=O)ccc31)[C@H](c1ccc(OCCO)cc1)N1[C@H](c3ccccc3)[C@H](c3ccccc3)OC(=O)[C@H]1[C@@H]2C(=O)Nc1nc2ccccc2s1 the composite z-score [1] was 0.483, the z-score [2] was -1.6 (inactive) and the z-score [3] was 0.627 (inactive). For the same compound, the z-score [4] was -1.2 (inactive), the composite z-score [5] was 0.422 and the composite z-score [6] was -0.224. The composite z-score [7] was 0.72, the composite z-score [8] was 0.471 and the composite z-score [9] was 1.6. The z-score [10] was 2.28 (inactive), the composite z-score [11] was 0.0844 and the z-score [12] was 2.66 (inactive). For the same compound, the z-score [13] was 1.67 (inactive), the z-score [14] was 0.73 (inactive) and the z-score [15] was 1.24 (inactive). For the same compound, the z-score [16] was 0.652, the z-score [17] was 0.398 (inactive) and the z-score [18] was -0.211 (inactive). For the same compound, the z-score [19] was 1.12.

With COC(=O)C1=CC(c2ccc(CO)cc2)=CC(C2CC2)N(Cc2sc3ccccc3c2Cl)C=C1C(=O)OC (stereo unspecified) the composite z-score [1] was 0.213, the z-score [2] was -5.35 (inactive) and the z-score [3] was 0.272 (inactive). The z-score [4] was -1.57 (inactive), the composite z-score [5] was 2.25 and the composite z-score [6] was 0.23. The composite z-score [7] was 0.454, the composite z-score [8] was 1.45 and the composite z-score [9] was 0.313. The z-score [10] was -0.248 (inactive), the composite z-score [11] was 0.385 and the z-score [12] was 13.7 (active). The z-score [13] was 0.815 (inactive), the z-score [14] was -0.994 (inactive) and the z-score [15] was -1.07 (inactive). The z-score [16] was 0.983, the z-score [17] was -0.872 (inactive) and the z-score [18] was -0.189 (inactive). It also gave a z-score [19] of -0.0786.

For O=C(CS)NCCCCCNC(=O)[C@H]1C[C@H]2C(=O)N3CCC[C@H]3C(=O)N2[C@H]1c1ccc(O)cc1, the composite z-score [1] was 0.143, the z-score [2] was -0.564 (inactive) and the z-score [3] was -0.528 (inactive). For the same compound, the z-score [4] was -1.59 (inactive), the composite z-score [5] was -1.13 and the composite z-score [6] was -0.024. It also gave a composite z-score [7] of -0.159, a composite z-score [8] of 0.0883 and a composite z-score [9] of 1.63. For the same compound, the z-score [10] was 1.65 (inactive), the composite z-score [11] was 0.357 and the z-score [12] was 2.68 (inactive). The z-score [13] was -0.856 (inactive), the z-score [14] was -2.55 (inactive) and the z-score [15] was -1.63 (inactive). For the same compound, the z-score [16] was 1.24, the z-score [17] was 0.274 (inactive) and the z-score [18] was 0.00663 (inactive). The z-score [19] was 0.214.
